Rows were chosen to be rich in hits. Some 1.4% of all compounds tested hit in one or more screens of this group.
MBD2 inh: blocks human MBD2 binding to methylated DNA; Q9UBB5; TR-FRET, MBD2 binding to methylated oligonucleotide; inhibition, % at 4.4 µM; hit rate 0.31% among 370,000; AID 686964; in the data active = inhibition above about 13%
Target sequence (Q9UBB5 whole entry, looked up): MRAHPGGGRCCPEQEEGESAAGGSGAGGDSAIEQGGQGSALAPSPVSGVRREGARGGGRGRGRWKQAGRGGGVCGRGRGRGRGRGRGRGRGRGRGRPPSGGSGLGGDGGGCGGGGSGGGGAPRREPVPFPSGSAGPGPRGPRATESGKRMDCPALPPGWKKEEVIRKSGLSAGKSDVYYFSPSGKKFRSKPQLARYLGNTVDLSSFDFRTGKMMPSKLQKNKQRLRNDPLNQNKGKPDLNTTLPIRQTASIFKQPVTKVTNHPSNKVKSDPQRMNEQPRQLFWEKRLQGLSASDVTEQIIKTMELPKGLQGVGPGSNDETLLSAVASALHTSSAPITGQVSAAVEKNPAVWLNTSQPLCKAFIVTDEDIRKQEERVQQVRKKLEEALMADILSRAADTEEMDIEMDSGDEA
LEDGF integ inh: blocks HIV-1 LEDGF/p75-dependent DNA integration | TR-FRET IN-LEDGF/p75 DNA integration, Eu/Cy5 | inhibition, % at 3.7 µM | hit rate 0.64% among 370,000;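 active = inhibition above the screen-wide mean plus 3 SD, cut at about 13% in these data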;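 also: signal is the Cy5 over europium emission ratio at 671 and 618 nm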
UHRF1 MBD2 ctr: UHRF1 methyl-DNA binding inhibition; hit rate 0.75% among 370,000; AID 687016; UHRF1 binding to methylated oligo, TR-FRET; inhibition, % at 4.4 µM; in the data active = inhibition above about 21%;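 also: UHRF1 SRA domain binding a hemimethylated CpG hairpin DNA probe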
CASP6 VEID inh: blocks human caspase-6 cleavage activity; P55212; purified caspase-6, Z-VEID-R110 cleavage fluorescence; inhibition, % at 12.5 µM; hit rate 0.53% among 350,000; AID 686996;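 active = mean inhibition across replicates at least about 35%, with every replicate also reaching that limit, limit read from the data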
Target sequence (P55212 24-179 limits assumed): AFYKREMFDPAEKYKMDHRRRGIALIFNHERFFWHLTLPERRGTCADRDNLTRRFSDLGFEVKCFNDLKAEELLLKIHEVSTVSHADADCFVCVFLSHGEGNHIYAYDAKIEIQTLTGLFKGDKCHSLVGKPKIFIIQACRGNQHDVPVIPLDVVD
Target sequence (P55212 194-293 limits assumed): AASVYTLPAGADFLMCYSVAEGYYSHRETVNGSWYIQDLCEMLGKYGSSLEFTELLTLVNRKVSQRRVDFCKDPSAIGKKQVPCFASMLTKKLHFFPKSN
UHRF1 DNA bind: inhibits human UHRF1 binding to methylated oligonucleotide, MBD2 counter-screen; shares compounds with MBD2 inh; inhibition, % at 4.4 µM; hit rate 25% among 1,000; TR-FRET; AID 720530; in the data active = inhibition above about 21%;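 also: UHRF1 SRA domain binding a labeled hemimethylated CpG hairpin DNA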
MBD2 DBD conf: MBD2-DBD methyl-DNA binding inhibition, TR-FRET confirmation. AID 720531. shares compounds with MBD2 inh. inhibition, % at 4.4 µM. TR-FRET MBD2-DBD binding to methylated oligonucleotide. hit rate 26% among 1,000
CASP1 counter: blocks human caspase-1 in a selectivity counter-screen. purified caspase-1, Z-YVAD-R110 cleavage fluorescence. activity change, negative = inhibition, % at 35 µM. 100 tested, under 10 active. AID 743289. shares compounds with CASP6 VEID inh;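 active = compounds lowering fluorescence whose fitted half-maximal concentration is no more than twice their top tested dose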
IN multimer act: activates HIV-1 integrase multimerization in LEDGF counter-screen. shares compounds with LEDGF integ inh. TR-FRET HIV-1 integrase multimerization, biochemical. activation, % at 7.7 µM. hit rate 17% among 2,000. AID 1053131; in the data active = activation above about 8.9%
TRFRET interf: TR-FRET optical interference, LEDGF/p75 integration counter-screen | shares compounds with LEDGF integ inh | TR-FRET optical interference counterscreen, HIV-1 IN multimerization | inhibition, % at 7.7 µM | 2,000 tested, under 10 active;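 active = inhibition above the mean over all tested compounds plus 3 SD, which no compound reached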
LEDGF integ conf: confirmation of HIV-1 LEDGF/p75-dependent integration inhibitors; hit rate 36% among 2,000; shares compounds with LEDGF integ inh; TR-FRET LEDGF/p75-dependent HIV-1 integration, biochemical; inhibition, % at 3.7 µM
Each line names hits and unclear results; the compound was inactive in the other large screens (follow-up assays come after a bar, where shown). Rule as the data show it, unless noted: active = inhibition above about 14%; inactive = the rest.

O=C(/C=C/c1ccco1)N(c1ccccn1)c1ccccn1	MBD2 inh 23, LEDGF integ inh 22, UHRF1 MBD2 ctr 52, CASP6 VEID inh 54 | UHRF1 DNA bind 57 | MBD2 DBD conf 28 | IN multimer act inactive | TRFRET interf inactive | LEDGF integ conf 46
CC(=O)c1c(C(C)=O)c(C)n(Cc2ccccc2)c1C	none (no result: CASP6 VEID inh)
CCOc1ccc(NC(=O)CN(C)C(=O)c2cc3c(s2)CCC3)cc1OCC	MBD2 inh 17, LEDGF integ inh 16, UHRF1 MBD2 ctr 27 | UHRF1 DNA bind 24 | MBD2 DBD conf 20 | IN multimer act 14 | TRFRET interf inactive | LEDGF integ conf 18
Cc1ccc(S(=O)(=O)Oc2ccccc2[N+](=O)[O-])cc1	MBD2 inh 14, LEDGF integ inh 35 | UHRF1 DNA bind inactive | MBD2 DBD conf inactive | IN multimer act inactive | TRFRET interf inactive | LEDGF integ conf inactive
COc1ccccc1/C=C1/C(=O)N(c2ccccc2)N=C1C	MBD2 inh 18, LEDGF integ inh 52 | UHRF1 DNA bind inactive | MBD2 DBD conf inactive | IN multimer act inactive | TRFRET interf inactive | LEDGF integ conf inactive
CCn1c(C)cc(/C=C2/NC(=O)N(Cc3ccccc3F)C2=O)c1C	none
Nc1c(C(=O)Nc2ccc(F)cc2)sc2nc(-c3ccco3)ccc12	none (no result: CASP6 VEID inh)
CC(=O)c1sc2nc(-c3ccco3)ccc2c1N	MBD2 inh 45, LEDGF integ inh 59, UHRF1 MBD2 ctr 92, CASP6 VEID inh 64 | UHRF1 DNA bind 28 | MBD2 DBD conf inactive | IN multimer act inactive | TRFRET interf inactive | LEDGF integ conf inactive
CS(=O)(=O)N1CCC(C(=O)Nc2ccccc2)CC1	none (no result: CASP6 VEID inh)
C[C@H](CO)N1C[C@H](C)[C@H](CN(C)C(=O)Nc2ccc3c(c2)OCO3)Oc2ccc(NC(=O)NC3CCCCC3)cc2C1=O	none (no result: MBD2 inh, LEDGF integ inh, UHRF1 MBD2 ctr)
O=C(CCS(=O)(=O)c1ccc(Br)cc1)N1CCN(c2ccc(F)cc2)CC1	MBD2 inh 26, LEDGF integ inh 19, UHRF1 MBD2 ctr 73 (no result: CASP6 VEID inh) | UHRF1 DNA bind inactive | MBD2 DBD conf inactive | IN multimer act inactive | TRFRET interf inactive | LEDGF integ conf inactive
O=C1CCCC2=C1C(c1ccco1)Nc1ccc3ccccc3c12 (configuration not stated)	MBD2 inh 22, LEDGF integ inh 33, UHRF1 MBD2 ctr 50 (no result: CASP6 VEID inh) | UHRF1 DNA bind 48 | MBD2 DBD conf 21 | IN multimer act inactive | TRFRET interf inactive | LEDGF integ conf 53
O=C(C=Cc1ccco1)c1ccco1	MBD2 inh 20, LEDGF integ inh 73, UHRF1 MBD2 ctr 58, CASP6 VEID inh 56 | UHRF1 DNA bind inactive | MBD2 DBD conf inactive | IN multimer act inactive | TRFRET interf inactive | LEDGF integ conf inactive
COc1cc(C)c2c(c1C=O)Oc1c(c(C)c(O)c3c1C(O)OC3=O)OC2=O (configuration not stated)	MBD2 inh 31, LEDGF integ inh 90, UHRF1 MBD2 ctr 65, CASP6 VEID inh 78 | UHRF1 DNA bind 24 | MBD2 DBD conf inactive | CASP1 counter inactive | IN multimer act inactive | TRFRET interf inactive | LEDGF integ conf 92
Cc1ccc(Cl)cc1NC1=C/C(=N\S(=O)(=O)c2cccs2)c2ccccc2C1=O	none
Cc1c(C=O)c(C=O)c(C)n1Cc1ccccc1	MBD2 inh 16, LEDGF integ inh 22, UHRF1 MBD2 ctr 31 | UHRF1 DNA bind inactive | MBD2 DBD conf inactive | IN multimer act inactive | TRFRET interf inactive | LEDGF integ conf inactive
CCN(CC(=O)Nc1ccc2c(c1)OCCO2)CC(=O)Nc1ccc(C)c([N+](=O)[O-])c1	none
COC(=O)[C@]12C[C@H](CC(=O)NCC3CCCCC3)C(=O)N(Cc3ccco3)C1=C[C@H](C(C)(C)C)O[C@@H]2C	none (no result: CASP6 VEID inh)
O=C1OC(c2ccc(Br)cc2)=N/C1=C\c1ccco1	none
CNC[C@@H]1Oc2ccc(NC(=O)NC3CCCCC3)cc2CC(=O)N([C@@H](C)CO)C[C@@H]1C	none (no result: MBD2 inh, LEDGF integ inh, UHRF1 MBD2 ctr)
CC1(C)CCCN(C(=O)c2coc(=O)c(Br)c2)C1	MBD2 inh 18, LEDGF integ inh 22, UHRF1 MBD2 ctr 62 (no result: CASP6 VEID inh) | UHRF1 DNA bind 101 | MBD2 DBD conf 65 | IN multimer act 16 | TRFRET interf inactive | LEDGF integ conf 65
O=C(/C=C/c1cccs1)Nc1scc(-c2ccccc2)c1C(=O)O	MBD2 inh 14, LEDGF integ inh 23, UHRF1 MBD2 ctr 22, CASP6 VEID inh 54 | UHRF1 DNA bind inactive | MBD2 DBD conf inactive | IN multimer act inactive | TRFRET interf inactive | LEDGF integ conf 35
NN1C(=O)/C(=C\c2ccco2)SC1=S	MBD2 inh 17, LEDGF integ inh 55, UHRF1 MBD2 ctr 63, CASP6 VEID inh 70 | UHRF1 DNA bind inactive | MBD2 DBD conf inactive | IN multimer act inactive | TRFRET interf inactive | LEDGF integ conf inactive
CCCc1nc2c(C)cc(Br)cn2c1Cc1ccsc1	none
COC(=O)C1CCN(C(=O)c2cc(-c3ccco3)nc3ccccc23)CC1	MBD2 inh 22, LEDGF integ inh 28, UHRF1 MBD2 ctr 40, CASP6 VEID inh 58 | UHRF1 DNA bind 30 | MBD2 DBD conf 22 | IN multimer act 15 | TRFRET interf inactive | LEDGF integ conf 49
O=S(=O)(O)c1cc(O)c2cc(Nc3ccccc3)ccc2c1	MBD2 inh 26, LEDGF integ inh 16, UHRF1 MBD2 ctr 33, CASP6 VEID inh 80 | UHRF1 DNA bind 31 | MBD2 DBD conf 14 | CASP1 counter inactive | IN multimer act 41 | TRFRET interf inactive | LEDGF integ conf 44
CC(C)(C)c1nnc(N/N=C/c2cc(Br)ccc2O)n(N)c1=O	none (no result: CASP6 VEID inh)
O=C1/C(=C/c2ccco2)SC(=S)N1c1cccnc1	MBD2 inh 105, LEDGF integ inh 93, UHRF1 MBD2 ctr 98, CASP6 VEID inh 83 | UHRF1 DNA bind 69 | MBD2 DBD conf 32 | IN multimer act 16 | TRFRET interf inactive | LEDGF integ conf 66
CC(=O)N1[C@@H]2c3ccc(C4=CCCC4)c(=O)n3C[C@H]1[C@H](CO)[C@H]2C(=O)N[C@@H](C)c1ccccc1	none (no result: MBD2 inh, LEDGF integ inh, UHRF1 MBD2 ctr)
O=C(CCCN1C(=O)/C(=C/c2ccco2)SC1=S)Nc1cccc(C(=O)O)c1	MBD2 inh 30, LEDGF integ inh 46, UHRF1 MBD2 ctr 76, CASP6 VEID inh 55 | UHRF1 DNA bind 21 | MBD2 DBD conf inactive | IN multimer act inactive | TRFRET interf inactive | LEDGF integ conf 26
